± gives the standard deviation of the averaged measurements.
Test system: firefly luciferase (FLuc)
Experiment: residual bioluminescent signal relative to negative control without GSH; higher = less interference (more residual luciferase signal)
Conditions: screening conditions buffer
Protocol: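 Selected metal salts at 3-4 concentrations tested on purified FLuc, NLuc or RLuc in screening buffer with 0, 0.2 or 2 mM glutathione added; 10 min enzyme pre-incubation at RT, luminescence 10 min after substrate. Signal normalised to negative control without GSH (% N_VALUE); triplicate wells.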

[1] = metal salt concentration 1 mM, glutathione 0 mM
[2] = metal salt concentration 1 mM, glutathione 0.2 mM
[3] = metal salt concentration 1 mM, glutathione 2 mM

Row | SMILES | residual bioluminescent signal (metal salt concentration 0.0001 mM, glutathione 0 mM) [%] | residual bioluminescent signal (metal salt concentration 0.0001 mM, glutathione 0.2 mM) [%] | residual bioluminescent signal (metal salt concentration 0.0001 mM, glutathione 2 mM) [%] | residual bioluminescent signal (metal salt concentration 0.0047 mM, glutathione 0 mM) [%] | residual bioluminescent signal (metal salt concentration 0.0047 mM, glutathione 0.2 mM) [%] | residual bioluminescent signal (metal salt concentration 0.0047 mM, glutathione 2 mM) [%] | residual bioluminescent signal (metal salt concentration 0.02 mM, glutathione 0 mM) [%] | residual bioluminescent signal (metal salt concentration 0.02 mM, glutathione 0.2 mM) [%] | residual bioluminescent signal (metal salt concentration 0.02 mM, glutathione 2 mM) [%] | residual bioluminescent signal [1] [%] | residual bioluminescent signal [2] [%] | residual bioluminescent signal [3] [%] | residual bioluminescent signal (metal salt concentration 0.2 mM, glutathione 0 mM) [%] | residual bioluminescent signal (metal salt concentration 0.2 mM, glutathione 0.2 mM) [%] | residual bioluminescent signal (metal salt concentration 0.2 mM, glutathione 2 mM) [%] | residual bioluminescent signal (metal salt concentration 0.26 mM, glutathione 0 mM) [%] | residual bioluminescent signal (metal salt concentration 0.26 mM, glutathione 0.2 mM) [%] | residual bioluminescent signal (metal salt concentration 0.26 mM, glutathione 2 mM) [%]
1 | [Cl][Fe]([Cl])[Cl] [iron(III) chloride] | 89.7 ± 5 | 66.3 ± 5.5 | 0.338 ± 0.22 | 51.2 ± 3.8 | 36.4 ± 2.5 | 0.483 ± 0.17 | 1.11 ± 0.084 | 0.87 ± 0.14 | 0.725 ± 0.43 | 1.06 ± 0.36 | 0.628 ± 0.47 | 0.29 ± 0.14 |  |  |  |  |  | 
2 | [Cl][Fe][Cl] [iron(II) chloride] |  |  |  |  |  |  |  |  |  | 0.58 ± 0.29 | 0.556 ± 0.31 | 0.531 ± 0.22 | 98.6 ± 7.2 | 85.2 ± 7.9 | 0.483 ± 0.3 | 2.17 ± 0.52 | 0.87 ± 0.25 | 0.387 ± 0.3

Reference: the supplement of paper PMC11628255, “Interference of metal ions on the bioluminescent signal of firefly, Renilla, and NanoLuc luciferases in high-throughput screening assays” (Frontiers in Chemistry, 2024)
